Rows were chosen to be rich in hits. Some 3.6% of all compounds tested hit in one or more screens of this group.
A549 viability – A549 cytotoxicity, counter-screen for Nrf2 inhibitors | AID 504648 | Potency, µM (top dose mostly 46 µM), for the others: top-dose activity change, negative = cytotoxicity, actives largely listed as inhibitors | actives 0.16% (n = 390,000) | A549 ARE-Fluc cells, CellTiter-Fluor viability, 18-24 h; also: % is scaled to controls: 0 for no effect and ±100 for the full control effect
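A549 ARE-Fluc cells in 5% FBS OPTI-MEM, 5000 cells/well, rested 2 h then exposed to compounds in concentration-response for 18-24 h at 37 °C. Viability by CellTiter-Fluor fluorescence (Ex 405/Em 525) after 30 min; luciferase luminescence (BugLite, 15 min, RT) read afterwards.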
HepG2 tox – counter-screen for TGF-b inhibitors: cytotoxicity in HepG2 cells; Potency, µM (titrated, usually from 46.1 µM), for inactives: at the top dose activity change, negative = cytotoxicity, usual class: cytotoxic; HepG2 CAGA-GFP viability, ATP luminescence, 18 h; actives 0.76% (n = 410,000)
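CellTiter-Glo luminescence gave cytotoxicity after 18 hours at 37 degrees C. The cells were HepG2 CAGA-GFP in 1% FBS DMEM, stimulated with 500 pg/mL TGF-beta after compound addition. %Activity was normalised to no-cell wells (complete cell-killing) and DMSO (no toxicity), and curves were fitted and classified.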
TGFb SMAD3 inh – inhibitors of TGF-b signaling; HepG2 CAGA-GFP TGF-b/SMAD3 reporter, GFP fluorescence, 18 h; TGF-beta stimulated, 500 pg/mL final; Potency, µM (doses to about 46.1 µM), for inactives: at the top dose activity, negative = inhibition, actives largely listed as inhibitors; actives 1.2% (n = 410,000); also: % is scaled to controls: 0 for no effect and ±100 for the full control effect; nearly all actives have a fitted effect of over 65% in size
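HEPG2 CAGA-GFP cells (1000/well, DMEM with 1% FBS) were pre-incubated 2 h at 37 degrees C, given compound by pin tool, then stimulated with TGF-beta at 500 pg/mL final for 18 h before per-cell GFP fluorescence imaging.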
Nrf2 ARE act – activators of Nrf2 (ARE) signaling. AREc32 ARE-luciferase reporter (MCF7-derived line), luminescence, 24 h. Potency, µM (doses to about 46.1 µM), for the others: at the highest dose activation, most hits filed as activators. actives 0.31% (n = 410,000). AID 624171; also: % of control where 0% means no effect; nearly all actives have a fitted effect of over 65% in size
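Nrf2 activation is followed as ARE-luciferase induction in the AREc32 line after one day of compound treatment; luminescence is read with Steady-Glo.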
Nrf2 inh – blocks Nrf2 signaling; A549 ARE-Fluc reporter, luciferase luminescence, 18-24 h; AID 504444; actives 2.1% (n = 360,000); Potency, µM (top dose mostly 46 µM), for inactives: at the top dose activity change, negative = inhibition, most hits filed as inhibitors; also: % is scaled to controls: 0 for no effect and ±100 for the full control effect; nearly all actives have a fitted effect of over 60% in size
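Quantitative HTS in A549 cells stably bearing an antioxidant response element-firefly luciferase construct. Inhibition of Nrf2-driven transcription was scored by luminescence after 18-24 h of compound exposure at 37 °C.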
Numbers without * were called inactive; ? = inconclusive; · = no result shown; ! = not confirmed by another sample; [ ] = dose if it differs, or a comment. Calls follow the shape of the dose curve; as a rule, active = well fitted curve in the direction sought with a large enough effect; inconclusive = small, poorly fitted or top-dose-only effect, or another doubt; inactive = no such curve, though single readings can be large; an effect the other way counts as inactive or inconclusive. Potency is read from the fitted curve at half-maximal effect.

SMILES	A549 viability	HepG2 tox	TGFb SMAD3 inh	Nrf2 ARE act	Nrf2 inh
O=C(COc1ccc(F)cc1)N(Cc1ccco1)C1CCS(=O)(=O)C1 (configuration not stated)	11%	6%	3%	0%	-13%
O=C1OC(c2ccccc2)Sc2ccccc21 (configuration not stated)	-5%	10%	5%	0%	2%
NCCc1cnc[nH]1	0%	-6%	-5%	0%	-11%
Cc1cc(CN2CCN(c3ccc(F)cc3)CC2)cs1	10%	-15%	-25%	-1%	5%
O=C1/C(=C/c2ccccn2)COc2ccccc21	3%	-17%	-6%	19%	37%
CCOc1cccc(CNc2ccc(O)cc2)c1OCc1ccc(Cl)cc1Cl	-8%	-38%	?	13%	·
CC(C)CC(N)c1csc(Nc2ncccn2)n1 (configuration not stated)	·	-23%	11µM*	-1%	·
CC(C)C(OC(=O)c1cc2sccc2n1C)C(=O)NCC1CCCO1 (configuration not stated)	-5%	-16%	?	0%	-18%
O=C(CNC(=O)c1ccc(Br)cc1)N=Nc1c(O)[nH]c2ccc([N+](=O)[O-])cc12	-9%	4%	1%	0%	11%
O=C(CSc1nnc(CCc2ccccc2)n1-c1ccc(Cl)cc1)c1ccccc1	?	-27%	?	4%	23µM*
CC(=O)N1c2ccc(S(=O)(=O)NCCC(=O)Nc3ccc(OC(F)(F)F)cc3)cc2CC1C (configuration not stated)	-7%	-2%	-16%	2%	18µM*
Cc1ccc(-c2cn(-c3cccc(Cl)c3)c(S(=O)(=O)CC(=O)Nc3cccc(C)c3)n2)cc1	-21%	-28%	?	6%	21%[9.27 µM]
CC(C)CNC(=S)N1CCC(NC(=O)C23CC4CC(CC(C4)C2)C3)CC1	-4%	4%	-15%	0%	0%
O=C1CC(c2ccccc2)CC(O)=C1C=Nc1ccccc1O (configuration not stated)	1%	-15%	-6%	14µM*	-16%
Cc1ccc(Cl)c(NC(=O)COC(=O)c2ccccc2C(=O)c2ccc(Cl)c([N+](=O)[O-])c2)c1Cl	?	-44%	?	0%	23µM*
COc1ccc(S(=O)(=O)c2cc3cc(OC)ccc3oc2=O)cc1	-5%	-29%	-12%	12%	9%
Cn1c(CC(=O)Nc2ccccc2F)nnc1SCC(=O)Nc1ccccc1Br	-3%	11µM*	-1%	2%	-3%
CCC[C@@H](CNC)NC[C@H](Cc1ccccc1)NCCCCc1ccccc1	-10%	-123%	?	-4%	11%
Cc1c(C(=O)Nc2ccncc2)sc2nc(-c3ccccc3)cn12	-4%	-23%	?	3%	10µM*
O=C(NCc1cccs1)c1cc(-c2ccccc2)nc2ccccc12	1%	-4%	-8%	1%	-6%
CCn1c(=O)c2cc(C(=O)NCCOC)sc2c2ccccc21	4%	-12%	0%	0%	21µM*
COc1ccc(CN2C(=O)C(C)Nc3ncnc(N4CCc5ccccc5C4)c32)cc1 (configuration not stated)	·	2%	?	13%	·
O=C(Nc1cccnc1Cl)c1ccc2c(Cl)c3c(nc2c1)CCC3	3%	1%	-24%	8%	?
Cc1ccc(-c2cc(C(=O)N(Cc3ccc(C(C)(C)C)cc3)Cc3ccco3)no2)cc1	1%	-4%	7%	0%	?
Cc1cc2n(n1)C(c1ccc(O)cc1)Nc1ccccc1-2 (configuration not stated)	·	-26%	-5%	1%	18µM*
COC(=O)c1ccc2c(c1)C(C)(C)C(/C=C/c1ccccc1O)=[N+]2C	?	6.3µM*	?	?	·
COc1ccc2nc(NC(=O)c3ccoc3C)sc2c1	2%	7.9µM*	?	4%	?
